PubChem BioAssay (NCI)
This is part of a sample that, as a whole, favours compounds with a hit. Of some 79,000 tested, about 15% had one in any assay. Activity calls are given as the source filed them. Rule as the data show it: active = growth inhibition above about 70%; inactive = the rest.

Experiments:
[1] = NCI Yeast Anticancer Drug Screen. Data for the rad50 strain (AID 155);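 also: 0% = growth of vehicle-only cultures of the same strain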; conditions: S. cerevisiae rad50 strain growth inhibition; at 50.0 µM; active compounds read high
How it was run: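 Inhibition values express reduced yeast growth in compound-treated cultures relative to vehicle-treated controls.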

[2] = NCI Yeast Anticancer Drug Screen. Data for the mec2-1 strain (AID 157); conditions: S. cerevisiae mec2-1 strain, at 50.0 µM, active compounds read high
How it was run: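 Strain: mec2-1 (DNA repair/cell cycle alteration). Compound exposure, then growth measured; inhibition expressed relative to vehicle.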

[3] = NCI Yeast Anticancer Drug Screen. Data for the sgs1 mgt1 strain (AID 161);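 also: 0% = growth of cultures given vehicle only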; conditions: S. cerevisiae sgs1 mgt1 strain, at 50.0 µM, active compounds read high
How it was run: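 Mutant yeast exposed to compound; growth scored against vehicle-only wells.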

[4] = NCI Yeast Anticancer Drug Screen. Data for the cln2 rad14 strain (AID 165);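 also: 0% = growth equal to vehicle treated cultures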; conditions: S. cerevisiae cln2 rad14 strain, at 50.0 µM, active compounds read high
How it was run: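 Compounds are applied to the cln2 rad14 yeast strain, and growth is then compared with that of vehicle-treated cultures to give inhibition.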

[5] = NCI Yeast Anticancer Drug Screen. Data for the bub3 strain (AID 167); conditions: S. cerevisiae bub3 mutant strain, at 50.0 µM, active compounds read high
How it was run: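 Steps: expose the mutant yeast strain to compound; grow alongside vehicle-treated cultures; measure growth; express inhibition against the vehicle cultures.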

[6] = NCI Yeast Anticancer Drug Screen. Data for the mlh1 rad18 strain (AID 175); conditions: S. cerevisiae mlh1 rad18 strain growth inhibition; at 50.0 µM; active compounds read high
How it was run: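 Read-out is yeast growth inhibition, calculated against vehicle-only controls. The compound was applied to a strain engineered with DNA damage repair alterations.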

Measured: growth inhibition

CC1(C)C2CC=C(CCO)C1C2 (stereo not drawn)
inactive: [1] -2.85% | [2] -5.8% | [3] 2.05% | [4] -20.6% | [5] 0.05% | [6] -21.4%

CN(C)c1ccc(N=Nc2cc3c4ccccc4ccc3c3ccccc23)cc1
inactive: [1] 15.1% | [2] -10.2% | [3] 23.1% | [4] 1.6% | [5] 9.45% | [6] 23.3%

COc1ccc(COC(=O)Nc2cccc(Cl)c2C)cc1
inactive: [1] -1.2% | [2] 8.95% | [3] 14.8% | [4] -25.7% | [5] -8.85% | [6] -3.2%

CO/C(N)=C(\C#N)N=Cc1ccco1
inactive: [1] -21.4% | [2] -22.4% | [3] -4.65% | [4] 11.8% | [5] -4.55% | [6] 9.3%

CC1(CO)CCCC1NCCNC1CCCC1(C)CO (stereo not drawn)
inactive: [1] 8.6% | [2] -6.7% | [3] 3.35% | [4] 10.3% | [5] -27.9% | [6] 15.5%

COc1ccc(N=Cc2ccc(C#N)cc2)cc1
inactive: [1] 9.4% | [2] -25.2% | [3] -7.15% | [4] 7.95% | [5] -12.8% | [6] -4.9%

COC(=O)C1CCC(C)(C(=O)OC)C1(C)C (stereo not drawn)
inactive: [1] 0% | [2] -15.2% | [3] -11.9% | [4] -1.3% | [5] -12.4% | [6] -3.75%

COc1ccc(C2=C/C(=C/c3cccc(OC)c3OC)C(=O)O2)cc1
inactive: [1] -10.6% | [2] 0.65% | [3] 11.9% | [4] -30.9% | [5] -11.2% | [6] -5.35%

O=S(=O)(N1CCCCC1)N1CCCCC1
inactive: [1] 2.3% | [2] -0.85% | [3] 0.85% | [4] 8.85% | [5] 10.2% | [6] -2.4%

N#CC1CCCC/C1=N/NC(N)=O (stereo not drawn)
inactive: [1] -11.9% | [2] -6.65% | [3] -13.6% | [4] -6.05% | [5] -6.65% | [6] -6%

COc1ccc2c(c1)CCc1c(C(C)=O)c3ccccc3n1C2
inactive: [1] 19.8% | [2] -13.3% | [3] 46.4% | [4] 15.2% | [5] 47.1% | [6] 2.15%

CC1NC(C(=O)O)Cc2cc(O)c(O)cc21 (stereo not drawn)
inactive: [1] -21.2% | [2] -36.6% | [3] -30.8% | [4] 5.35% | [5] -34.8% | [6] -49.2%

CCC(C)NCC/C(=C\[Si](C)(C)C)c1ccccc1 (stereo not drawn)
inactive: [1] 3.05% | [2] -11.8% | [3] -11.4% | [4] 11.7% | [5] -0.15% | [6] 8.5%

CC(=O)N[N+](C)(C)C
inactive: [1] -20% | [2] -39.2% | [3] 11.5% | [4] 4.05% | [5] 1.2% | [6] 7.9%

CC(=O)Nc1ccc(F)c([N+](=O)[O-])c1
inactive: [1] -6.45% | [2] -19.6% | [3] 3.35% | [4] -13.7% | [5] -14.9% | [6] 5.7%

C/C(C(=O)O)=C(\C)c1ccccc1
inactive: [1] -0.7% | [2] -0.75% | [3] -0.9% | [4] -15.6% | [5] 2.1% | [6] 5.2%

CN(C)c1ccc(/C=N/NC(=O)c2ccc(N)cc2)cc1
inactive: [1] 1.35% | [2] 5.15% | [3] -12.7% | [4] -12.4% | [5] -2.4% | [6] 14.3%

CC(=O)Oc1ccc(C(c2ccc(OC(C)=O)cc2)c2ccccn2)cc1
inactive: [1] 18.3% | [2] -0.6% | [3] -9.25% | [4] -62.4% | [5] -40.9% | [6] -22.9%

O=c1c2ccccc2[nH]c2c(O)c3c(=O)c4ccccc4[nH]c3cc12
inactive: [1] -8.6% | [2] -2.05% | [3] 3.9% | [4] -4.4% | [5] 3.15% | [6] 4.05%

COc1cccc(/C(Cl)=C(\C=O)c2cccc(OC)c2)c1
inactive: [1] 12.8% | [2] 19.1% | [3] 2.2% | [4] 10.7% | [5] 34% | [6] -10.1%

CC(=O)OCC1OC(n2cccnc2=O)C(OC(C)=O)C1OC(C)=O (stereo not drawn)
inactive: [1] -0.55% | [2] 2.75% | [3] 2.25% | [4] 7.8% | [5] 8.7% | [6] 0.9%

CC(C(=O)O)n1c(=O)ssc1=O (stereo not drawn)
inactive: [1] 1.95% | [2] 3.05% | [3] 1.3% | [4] -9.25% | [5] -8.7% | [6] 0%

COc1ccc(/C=C2\N=C(c3ccc([N+](=O)[O-])cc3)OC2=O)cc1
inactive: [1] -2.7% | [2] -6% | [3] -8.35% | [4] -9.5% | [5] 0.55% | [6] 18.4%

Nc1ncnc2c1nnn2CC(O)CO (stereo not drawn)
inactive: [1] -36% | [2] -19.2% | [3] -17.4% | [4] -25.5% | [5] -2.9% | [6] 5.2%

CC1OS(=O)OC1C (stereo not drawn)
inactive: [1] -20.9% | [2] -23.6% | [3] -2.4% | [4] -21.7% | [5] -8.45% | [6] -0.4%

O=C(Nc1ccccc1Cl)c1ccc(Cl)cc1
inactive: [1] 4.75% | [2] 14.9% | [3] 8.05% | [4] -16.2% | [5] 29.1% | [6] -4.75%

C=CCNC(=S)Nc1c(C)cc(C)cc1C
inactive: [1] 7.2% | [2] 8.4% | [3] 9.65% | [4] -51.4% | [5] 4.3% | [6] 12.2%

Nc1cccc(Br)n1
inactive: [1] 16.1% | [2] -4.9% | [3] 0.45% | [4] -51.7% | [5] 7.1% | [6] 4.9%

COc1ccc([N+](=O)[O-])cc1OC
inactive: [1] 29.9% | [2] -0.15% | [3] 33.1% | [4] 1.65% | [5] 0.45% | [6] 16.1%

Cc1ccc(C2C3CCC(=O)C=C3CN2C=O)cc1O (stereo not drawn)
inactive: [1] 10.2% | [2] 8.4% | [3] -3.2% | [4] -44.6% | [5] -2.6% | [6] 12.8%

COC(=O)C1CCC(=O)N1C(c1ccc(OC)cc1)c1ccc(OC)cc1 (stereo not drawn)
inactive: [1] -26.6% | [2] 25.6% | [3] 13.4% | [4] 12.6% | [5] 8.3% | [6] 6.7%

N#CCC(=O)N1CCc2ccccc2C1
inactive: [1] -30.9% | [2] 0.45% | [3] 1.85% | [4] -79.7% | [5] 9.6% | [6] 14.2%

CC1(C)CC2=C(Sc3ccccc3N2)C(=O)C1C(=O)C(=O)Nc1cc(Cl)ccc1Cl (stereo not drawn)
inactive: [1] -1.3% | [2] -6.95% | [3] -6.85% | [4] -28.3% | [5] -0.25% | [6] -9.55%

CCCCCC[n+]1ccc(C(=O)c2ccccc2)cc1
inactive: [1] 34.9% | [2] -5.8% | [3] 19.9% | [4] 7.9% | [5] 0.45% | [6] 32.6%

CC1=NN(c2ccccc2)C(=O)C1=C1SCCCS1
inactive: [1] -14.2% | [2] -25.4% | [3] 10.6% | [4] 16.4% | [5] -4.9% | [6] 1.8%

NC(=O)Cc1nc(O)cc(=O)[nH]1
inactive: [1] -8.45% | [2] -9.1% | [3] -8.3% | [4] -13.1% | [5] -1.9% | [6] -2.15%

CCOC(=O)c1ccc(C(=N)N)cc1
inactive: [1] 8.4% | [2] 2.2% | [3] 11% | [4] -15.2% | [5] 11.2% | [6] 5.55%

O=c1oc2ccccc2c(=O)n1O
inactive: [1] 65.8% | [2] 10.3% | [3] 10.1% | [4] 9.4% | [5] 30.1% | [6] 43.1%

CC(=O)c1cccc(NC(=O)Oc2ccc(C(=O)OCc3ccccc3)cc2)c1
inactive: [4] 42.8%
active: [1] 71.2% | [2] 88.9% | [3] 80.7% | [5] 92.2% | [6] 92.9%

C=C(C)C(=O)OCC(O)C[N+](C)(C)C (stereo not drawn)
inactive: [1] 0.35% | [2] -15.8% | [3] 2.9% | [4] 11.2% | [5] 5.1% | [6] 4.3%

CC1NC(=O)C(C)C(c2ccccc2)N(N=O)C1c1ccccc1 (stereo not drawn)
inactive: [1] -10.7% | [2] 7.8% | [3] 14.6% | [4] 0.05% | [5] -25.6% | [6] 11%

CC(=O)Oc1cc(C(C)C)c(OCCN(C)C)cc1C
inactive: [1] -0.15% | [2] 10.3% | [3] 0.45% | [4] -3.6% | [5] -0.5% | [6] -4.1%

COc1ccc(CCl)c(C)c1OC
inactive: [1] 32.7% | [2] 5.75% | [3] 18.9% | [4] 2.75% | [5] 16.1% | [6] -10.7%
